According to PubChem BioAssay AID624330 (Southern Research Specialized Biocontainment Screening …, 2012):
Among all 340,000 compounds or so, about 2,100 (0.62%) were called active.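 The calls were made as follows: active = first-screen hits whose inhibition reached a set limit at any dose in the follow-up dose series; inconclusive = inhibition above the set first-screen limit but never retested; inactive = the rest.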 These entries were drawn from the full list. Potency and affinity values are given separately.

Target: Rac GTPase-activating protein 1 (Homo sapiens) (UniProt Q9H0H5)
Assay: blockers of MgcRacGAP-driven Rac1 GTP hydrolysis – biochemical, ADP Hunter fluorescence, primary and confirmatory, confirmation (AID 624330);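 also: fluorescence reports GDP produced by GAP-driven GTP hydrolysis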
Conditions: MgcRacGAP-stimulated Rac1 GTP hydrolysis, at 30 µM, stronger effect = higher value, GST-tagged Rac1 F28L mutant substrate

Sequence of Rac GTPase-activating protein 1 (Homo sapiens) (Q9H0H5 whole entry, looked up): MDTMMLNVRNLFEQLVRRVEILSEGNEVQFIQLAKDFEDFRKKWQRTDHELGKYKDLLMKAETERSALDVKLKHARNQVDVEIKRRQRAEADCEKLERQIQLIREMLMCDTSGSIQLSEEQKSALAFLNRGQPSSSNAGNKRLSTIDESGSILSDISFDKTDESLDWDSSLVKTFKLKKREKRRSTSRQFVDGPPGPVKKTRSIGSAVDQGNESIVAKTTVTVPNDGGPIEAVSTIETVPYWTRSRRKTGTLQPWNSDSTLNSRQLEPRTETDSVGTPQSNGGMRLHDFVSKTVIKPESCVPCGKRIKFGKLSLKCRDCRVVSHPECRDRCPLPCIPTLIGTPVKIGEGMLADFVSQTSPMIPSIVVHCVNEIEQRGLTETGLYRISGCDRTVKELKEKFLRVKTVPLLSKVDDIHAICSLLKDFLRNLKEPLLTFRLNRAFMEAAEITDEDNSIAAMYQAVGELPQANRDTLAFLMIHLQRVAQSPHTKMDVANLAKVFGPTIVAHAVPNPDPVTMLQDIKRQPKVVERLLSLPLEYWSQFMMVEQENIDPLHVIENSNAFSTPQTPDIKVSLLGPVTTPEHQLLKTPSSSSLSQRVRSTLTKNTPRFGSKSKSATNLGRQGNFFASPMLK

inhibition, inactive:
CCC(C)[C@H](NC(=O)N1CCN(C)CC1)C(=O)OC (some centres not stated) 3.84%
Cc1ccc(C(=O)Nc2cccc(Oc3ccccc3)c2)o1 1.9%
c1ccc2[nH]c(CCCCc3nc4ccccc4[nH]3)nc2c1 7.39%
Nc1ccc(C(=O)OCCCc2nc3cc4ccccc4cc3[nH]2)cc1 14.4%
c1ccc2[nH]c(CCCc3nc4ccccc4[nH]3)nc2c1 -1.49%
Nc1ccc(C(=O)OCCCc2nc3ccccc3[nH]2)cc1 10%
Cc1ccc2nc(Cc3ccc(N)cc3)[nH]c2c1 6.07%
c1ccc(Cc2nc3ccccc3[nH]2)cc1 -0.91%
CCOCCCN(C(=O)CCC(=O)Nc1cc(C)on1)C(C(=O)NC(C)(C)C)c1ccccc1Cl (configuration not stated) 5.98%
COc1ccc(-c2c(NC(=O)CC(C)C)n(C)c3ccccc3c2=O)cc1OC 4.25%
Cn1c(COc2ccc([N+](=O)[O-])cc2)nnc1SCC(=O)NCC1CCCO1 (configuration not stated) 5.87%
CCN(CC)CCCNc1nc2ccccc2[nH]1 7.22%
CCN(CC)CCCNc1nc(-c2ccccc2)nc2ccccc12 17.7%
CCCCCCCCCCCCCCC(O)C[N+](C)(CCO)CCO (configuration not stated) 20.8%
CCCCCC(O)CCCC(=O)O (configuration not stated) 7.64%
CCOc1ccc(-n2nc3c(SCCN4CCCC4)nnc(C)c3c2C)cc1 10.3%
Oc1ccccc1Cc1c(O)ccc2ccccc12 23.7%
c1ccc2c(c1)ccc1ccccc12 -3.62%
c1ccc2c(c1)Nc1nccnc1S2 28.4%
COc1ccc2c(c1)S(=O)(=O)c1ccccc1N2 11.9%
Clc1cc2c(nn1)Nc1ccccc1S2 6.5%
COc1ccc(N/C=C2/Sc3ccccc3NC2=O)cc1 17.3%
FC(F)(F)c1cnc2c(c1)Nc1ccccc1S2 10.2%
c1ccc2c(c1)Nc1cc3ccccc3cc1S2 14.6%
Cn1c(N)c(C(=O)CSc2nnc(C3CC3)n2Cc2ccccc2)c(=O)[nH]c1=O 2.66%
N#Cc1ccc(OCC(=O)N2CCN(S(=O)(=O)c3cccc(Cl)c3)CC2)cc1 -0.69%
COc1ccc(NC(=O)CN(C)C(=O)/C=C/c2cn(-c3ccccc3)nc2-c2ccc(C)cc2)cc1 9.39%
CCOC(=O)Cc1csc(NC(=O)c2csc(C)c2)n1 9.83%
CCOc1ccccc1OCCOCCN1CCN(Cc2ccccc2)CC1 26.4%
Cc1cc(OCCN2CCCC2)ccc1[N+](=O)[O-] 19.6%
Cc1cc(OCCN2CCC(Cc3ccccc3)CC2)ccc1[N+](=O)[O-] 22%
O=C(c1ccccc1)c1ccc(OCCOCCN2CCN(Cc3ccccc3)CC2)cc1 25.1%
